From article PMC7862700, “An all-to-all approach to the identification of sequence-specific readers for epigenetic DNA modifications on cytosine” come the findings set out here.

Holding throughout (test): DAPPL (digital affinity profiling via proximity ligation, sequencing); 10 mM Tris-HCl pH 7.5, 50 mM NaCl, 1 mM DTT, 4% glycerol, room temperature, 30 min; GST-TFs on glutathione beads, 16-mer random dsDNA library, 0.1% formaldehyde crosslink after washing; high values mean tight binding
In one assay the target is T1, ELK1 (Homo sapiens, UniProt P19419 1-428).
T1 sequence: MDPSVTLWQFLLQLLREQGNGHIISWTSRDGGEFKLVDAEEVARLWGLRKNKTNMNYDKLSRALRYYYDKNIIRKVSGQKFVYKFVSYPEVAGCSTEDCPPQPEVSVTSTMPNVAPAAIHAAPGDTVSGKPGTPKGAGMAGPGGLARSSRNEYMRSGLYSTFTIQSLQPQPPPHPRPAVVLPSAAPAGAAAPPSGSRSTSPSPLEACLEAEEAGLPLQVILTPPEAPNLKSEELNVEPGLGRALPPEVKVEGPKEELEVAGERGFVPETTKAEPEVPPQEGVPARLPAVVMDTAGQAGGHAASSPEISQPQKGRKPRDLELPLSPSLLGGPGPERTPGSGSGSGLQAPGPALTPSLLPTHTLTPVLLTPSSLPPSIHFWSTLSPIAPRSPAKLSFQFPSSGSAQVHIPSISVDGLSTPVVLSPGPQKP
To be noted: protein: recombinant; tags: N-terminal GST; dsDNA, one strand shown. An outline of the steps: (§1)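 Human transcription factors were made in yeast as GST fusions, captured on glutathione beads and barcoded with DNA. With a tag-only sample included, the pool was incubated with 200 nmole of a random double-stranded 16-mer DNA library in Tris/NaCl/DTT/glycerol buffer at room temperature for 30 min, then crosslinked with 0.1% formaldehyde after washing, ligated by proximity, amplified and sequenced. For binding signal, each hexamer's read frequency for a factor is divided by its frequency for the tag-only sample.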

The target of a further assay is T2, EHF (Homo sapiens, UniProt Q9NZC4 1-300).
T2 sequence: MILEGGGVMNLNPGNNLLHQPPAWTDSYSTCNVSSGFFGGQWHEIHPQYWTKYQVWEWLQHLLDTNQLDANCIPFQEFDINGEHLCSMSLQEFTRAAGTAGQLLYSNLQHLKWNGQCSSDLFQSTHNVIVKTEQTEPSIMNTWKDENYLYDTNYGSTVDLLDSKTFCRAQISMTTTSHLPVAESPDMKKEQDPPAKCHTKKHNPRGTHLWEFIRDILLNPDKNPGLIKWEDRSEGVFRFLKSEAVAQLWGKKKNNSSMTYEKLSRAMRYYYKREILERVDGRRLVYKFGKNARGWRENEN
To be noted: protein: recombinant; tags: N-terminal GST; dsDNA, one strand shown. An outline of the steps: as §1

For the next assay, the target named is SPI1 (Homo sapiens, UniProt P17947 1-270). The note with it: protein: recombinant; tags: N-terminal GST; dsDNA, one strand shown. An outline of the steps: as §1
The target of a further assay is T3, ELK3 (Homo sapiens, UniProt P41970 1-407).
T3 sequence: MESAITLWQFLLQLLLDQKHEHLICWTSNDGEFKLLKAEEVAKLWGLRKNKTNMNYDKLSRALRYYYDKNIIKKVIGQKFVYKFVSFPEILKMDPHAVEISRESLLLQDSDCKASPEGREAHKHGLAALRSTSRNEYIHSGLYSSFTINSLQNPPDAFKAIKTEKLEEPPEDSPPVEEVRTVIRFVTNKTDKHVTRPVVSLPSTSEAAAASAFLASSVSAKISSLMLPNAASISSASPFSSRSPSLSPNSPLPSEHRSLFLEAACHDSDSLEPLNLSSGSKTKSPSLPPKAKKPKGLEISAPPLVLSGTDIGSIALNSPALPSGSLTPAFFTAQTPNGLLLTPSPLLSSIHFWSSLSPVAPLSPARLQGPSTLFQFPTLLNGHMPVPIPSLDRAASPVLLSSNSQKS
To be noted: protein: recombinant; tags: N-terminal GST; dsDNA, one strand shown. An outline of the steps:
as §1

Another assay has as its target HSF1 (Homo sapiens, UniProt Q00613 1-529). To be noted: protein: recombinant; tags: N-terminal GST; chain copies: 3; dsDNA, one strand shown. Summed up: as §1
Another assay deals with ELF4 (Homo sapiens, UniProt Q99607 1-663). The note with it: protein: recombinant; tags: N-terminal GST; dsDNA, one strand shown. An outline of the steps: as §1
The next assay has as its target T4, ELK4 (Homo sapiens, UniProt P28324-2 1-405).
T4 sequence: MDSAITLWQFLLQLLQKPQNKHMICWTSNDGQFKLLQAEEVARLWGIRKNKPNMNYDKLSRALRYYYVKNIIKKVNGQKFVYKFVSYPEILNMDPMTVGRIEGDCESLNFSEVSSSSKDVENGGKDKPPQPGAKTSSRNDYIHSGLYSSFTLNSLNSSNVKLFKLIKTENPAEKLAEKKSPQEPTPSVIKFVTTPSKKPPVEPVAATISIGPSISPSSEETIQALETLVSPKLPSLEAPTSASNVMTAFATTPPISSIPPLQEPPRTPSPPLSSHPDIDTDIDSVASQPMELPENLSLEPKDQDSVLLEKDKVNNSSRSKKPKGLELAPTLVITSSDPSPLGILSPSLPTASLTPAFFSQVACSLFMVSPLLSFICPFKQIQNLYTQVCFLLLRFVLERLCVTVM
The note with it: protein: recombinant; tags: N-terminal GST; dsDNA, one strand shown. An outline of the steps:
as §1

A further assay deals with CRX (Homo sapiens, UniProt O43186 1-299). To be noted: protein: recombinant; tags: N-terminal GST; dsDNA, one strand shown. An outline of the steps: as §1
In the next assay the target is T5, ETV3L (Homo sapiens, UniProt Q6ZN32 1-361).
T5 sequence: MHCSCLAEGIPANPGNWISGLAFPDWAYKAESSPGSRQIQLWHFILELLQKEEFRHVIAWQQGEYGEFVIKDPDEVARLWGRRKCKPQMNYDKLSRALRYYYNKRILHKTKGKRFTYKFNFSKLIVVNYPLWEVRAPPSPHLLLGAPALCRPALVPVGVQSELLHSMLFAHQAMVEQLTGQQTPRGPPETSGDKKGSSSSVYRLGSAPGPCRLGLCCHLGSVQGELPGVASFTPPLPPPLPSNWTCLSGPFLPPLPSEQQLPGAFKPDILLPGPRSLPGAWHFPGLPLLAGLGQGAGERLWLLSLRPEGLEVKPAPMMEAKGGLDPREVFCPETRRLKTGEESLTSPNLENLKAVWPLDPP
The note with it: protein: recombinant; tags: N-terminal GST; dsDNA, one strand shown. Summed up:
as §1

The next assay deals with T6, ETS2 (Homo sapiens, UniProt P15036 1-469).
T6 sequence: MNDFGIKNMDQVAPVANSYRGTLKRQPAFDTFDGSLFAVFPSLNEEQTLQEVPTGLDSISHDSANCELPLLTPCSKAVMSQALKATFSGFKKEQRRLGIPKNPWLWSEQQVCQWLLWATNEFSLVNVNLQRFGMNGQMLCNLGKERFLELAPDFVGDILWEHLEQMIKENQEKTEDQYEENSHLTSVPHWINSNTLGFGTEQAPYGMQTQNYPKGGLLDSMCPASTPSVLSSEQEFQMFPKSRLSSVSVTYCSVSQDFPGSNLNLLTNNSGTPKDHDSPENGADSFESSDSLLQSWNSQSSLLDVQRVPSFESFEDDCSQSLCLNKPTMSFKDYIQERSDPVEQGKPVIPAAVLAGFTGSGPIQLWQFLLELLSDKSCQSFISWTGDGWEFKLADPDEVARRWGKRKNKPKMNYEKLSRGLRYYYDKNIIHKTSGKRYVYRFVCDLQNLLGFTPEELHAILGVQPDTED
To be noted: protein: recombinant; tags: N-terminal GST; dsDNA, one strand shown. Summed up: as §1

The target in a further assay is T7, SPDEF (Homo sapiens, UniProt O95238 1-335).
T7 sequence: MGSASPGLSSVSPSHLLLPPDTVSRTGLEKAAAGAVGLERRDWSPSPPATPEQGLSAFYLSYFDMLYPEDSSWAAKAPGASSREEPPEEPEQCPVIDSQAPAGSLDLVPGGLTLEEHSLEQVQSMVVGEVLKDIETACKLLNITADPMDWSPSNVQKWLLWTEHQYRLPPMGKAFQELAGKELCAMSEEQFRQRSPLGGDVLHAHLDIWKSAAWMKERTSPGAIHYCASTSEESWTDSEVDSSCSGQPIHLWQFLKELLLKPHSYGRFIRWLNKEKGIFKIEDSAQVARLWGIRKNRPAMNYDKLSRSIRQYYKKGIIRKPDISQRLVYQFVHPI
The note with it: protein: recombinant; tags: N-terminal GST; dsDNA, one strand shown. An outline of the steps: as §1

In the next assay the target is ETV6 (Homo sapiens, UniProt P41212 1-452). To be noted: protein: recombinant; tags: N-terminal GST; dsDNA, one strand shown. An outline of the steps: as §1
The next assay has as its target ELF1 (Homo sapiens, UniProt P32519 1-619). To be noted: protein: recombinant; tags: N-terminal GST; dsDNA, one strand shown. Summed up: as §1
A further assay concerns the target T8, ETV2 (Homo sapiens, UniProt O00321 1-342).
T8 sequence: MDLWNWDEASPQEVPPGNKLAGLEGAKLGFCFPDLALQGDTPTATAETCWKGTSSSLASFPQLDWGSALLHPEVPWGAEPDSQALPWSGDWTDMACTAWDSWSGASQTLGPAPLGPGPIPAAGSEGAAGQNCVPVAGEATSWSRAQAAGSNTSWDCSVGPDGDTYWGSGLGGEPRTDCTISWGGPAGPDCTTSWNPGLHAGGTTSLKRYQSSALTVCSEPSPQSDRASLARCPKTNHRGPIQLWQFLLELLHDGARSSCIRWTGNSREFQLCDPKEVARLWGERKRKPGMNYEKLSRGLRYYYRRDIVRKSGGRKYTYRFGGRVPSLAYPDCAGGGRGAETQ
To be noted: protein: recombinant; tags: N-terminal GST; dsDNA, one strand shown. Summed up:
as §1

For another assay, the target named is T9, ELF3 (Homo sapiens, UniProt P78545 1-371).
T9 sequence: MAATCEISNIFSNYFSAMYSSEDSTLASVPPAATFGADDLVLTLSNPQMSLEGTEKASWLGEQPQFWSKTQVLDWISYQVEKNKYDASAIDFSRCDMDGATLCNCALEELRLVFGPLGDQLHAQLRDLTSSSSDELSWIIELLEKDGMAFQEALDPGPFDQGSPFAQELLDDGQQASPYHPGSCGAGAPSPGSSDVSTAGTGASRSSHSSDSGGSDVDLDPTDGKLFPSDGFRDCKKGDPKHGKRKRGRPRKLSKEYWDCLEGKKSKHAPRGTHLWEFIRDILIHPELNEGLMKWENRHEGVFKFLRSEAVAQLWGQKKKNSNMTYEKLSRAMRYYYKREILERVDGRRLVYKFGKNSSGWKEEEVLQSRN
To be noted: protein: recombinant; tags: N-terminal GST; dsDNA, one strand shown. An outline of the steps:
as §1

ETV6, sequence (P41212 whole entry): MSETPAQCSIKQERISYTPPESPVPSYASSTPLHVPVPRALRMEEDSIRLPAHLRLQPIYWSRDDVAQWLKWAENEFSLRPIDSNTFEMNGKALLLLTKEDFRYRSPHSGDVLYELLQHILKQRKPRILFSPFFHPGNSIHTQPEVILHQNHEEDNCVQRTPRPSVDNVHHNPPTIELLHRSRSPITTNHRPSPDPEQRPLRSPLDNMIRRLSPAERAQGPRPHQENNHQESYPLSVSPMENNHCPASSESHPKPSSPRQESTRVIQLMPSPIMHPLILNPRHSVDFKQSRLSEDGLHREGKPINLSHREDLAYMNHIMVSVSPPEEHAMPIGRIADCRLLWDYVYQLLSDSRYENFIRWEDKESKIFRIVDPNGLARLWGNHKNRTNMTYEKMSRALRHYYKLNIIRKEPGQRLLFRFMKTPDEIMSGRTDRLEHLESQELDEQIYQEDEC
ELF4, sequence (Q99607 whole entry): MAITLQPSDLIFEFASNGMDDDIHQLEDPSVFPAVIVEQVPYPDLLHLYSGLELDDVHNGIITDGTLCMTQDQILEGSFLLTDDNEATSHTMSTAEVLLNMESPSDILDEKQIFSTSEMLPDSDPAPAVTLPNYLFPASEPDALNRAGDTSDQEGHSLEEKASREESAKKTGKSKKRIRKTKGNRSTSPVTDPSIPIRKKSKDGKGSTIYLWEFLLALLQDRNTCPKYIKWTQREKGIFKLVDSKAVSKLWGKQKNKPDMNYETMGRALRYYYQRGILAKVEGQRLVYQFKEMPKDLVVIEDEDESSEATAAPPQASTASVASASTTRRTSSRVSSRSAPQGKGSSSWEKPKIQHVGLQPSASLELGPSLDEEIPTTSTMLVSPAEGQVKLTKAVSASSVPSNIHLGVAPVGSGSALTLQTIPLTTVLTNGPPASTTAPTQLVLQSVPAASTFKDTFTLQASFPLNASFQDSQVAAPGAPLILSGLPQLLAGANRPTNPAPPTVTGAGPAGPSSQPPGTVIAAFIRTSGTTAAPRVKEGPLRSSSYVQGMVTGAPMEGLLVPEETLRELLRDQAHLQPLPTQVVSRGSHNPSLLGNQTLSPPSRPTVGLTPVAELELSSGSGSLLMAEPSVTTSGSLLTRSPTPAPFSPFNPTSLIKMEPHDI
HSF1, sequence (Q00613 whole entry): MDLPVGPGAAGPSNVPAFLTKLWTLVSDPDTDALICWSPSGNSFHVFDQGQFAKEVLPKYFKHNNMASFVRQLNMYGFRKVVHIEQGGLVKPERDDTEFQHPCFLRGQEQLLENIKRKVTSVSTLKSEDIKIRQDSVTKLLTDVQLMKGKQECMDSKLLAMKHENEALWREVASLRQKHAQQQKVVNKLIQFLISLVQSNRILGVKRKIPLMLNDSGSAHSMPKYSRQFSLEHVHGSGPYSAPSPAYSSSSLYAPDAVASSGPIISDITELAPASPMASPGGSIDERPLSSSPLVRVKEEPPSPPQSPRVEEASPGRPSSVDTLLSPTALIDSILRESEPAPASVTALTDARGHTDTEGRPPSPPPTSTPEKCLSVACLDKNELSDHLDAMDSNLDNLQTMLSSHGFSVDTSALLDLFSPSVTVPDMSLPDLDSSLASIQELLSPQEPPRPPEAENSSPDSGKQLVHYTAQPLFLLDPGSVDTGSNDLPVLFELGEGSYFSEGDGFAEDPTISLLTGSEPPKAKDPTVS
ELF1, sequence (P32519 whole entry): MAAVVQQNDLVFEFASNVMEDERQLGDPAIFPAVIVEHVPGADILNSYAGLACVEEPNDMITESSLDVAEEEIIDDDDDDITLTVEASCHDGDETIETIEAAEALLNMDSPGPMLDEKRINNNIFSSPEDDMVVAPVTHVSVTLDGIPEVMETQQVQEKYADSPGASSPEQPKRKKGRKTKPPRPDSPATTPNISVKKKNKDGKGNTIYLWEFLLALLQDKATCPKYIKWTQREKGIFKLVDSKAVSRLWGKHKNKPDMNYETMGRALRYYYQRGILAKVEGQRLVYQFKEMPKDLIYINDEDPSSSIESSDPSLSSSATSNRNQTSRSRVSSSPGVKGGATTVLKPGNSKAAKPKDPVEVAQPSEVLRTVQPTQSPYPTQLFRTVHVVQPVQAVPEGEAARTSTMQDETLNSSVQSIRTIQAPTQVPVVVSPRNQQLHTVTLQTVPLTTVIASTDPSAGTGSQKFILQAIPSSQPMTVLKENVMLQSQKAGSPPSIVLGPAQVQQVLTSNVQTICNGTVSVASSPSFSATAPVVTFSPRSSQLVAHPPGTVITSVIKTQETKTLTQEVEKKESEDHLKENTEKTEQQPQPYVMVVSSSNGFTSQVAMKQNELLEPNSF
CRX, sequence (O43186 whole entry): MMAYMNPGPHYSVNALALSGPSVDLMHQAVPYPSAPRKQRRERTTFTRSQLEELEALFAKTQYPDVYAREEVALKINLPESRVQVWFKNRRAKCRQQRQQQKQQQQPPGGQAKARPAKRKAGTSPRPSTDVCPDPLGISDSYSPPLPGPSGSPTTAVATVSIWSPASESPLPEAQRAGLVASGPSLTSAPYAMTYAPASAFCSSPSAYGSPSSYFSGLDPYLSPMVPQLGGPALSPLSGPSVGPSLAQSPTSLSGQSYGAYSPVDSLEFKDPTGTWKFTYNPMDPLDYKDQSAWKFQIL

Take AGATTA: the binding signal is 1.02 fold enrichment (6-mer frequency, TF over GST control) in the assay with ELK1; 1.03 fold enrichment (6-mer frequency, TF over GST control) in the assay with EHF; 1.01 fold enrichment (6-mer frequency, TF over GST control) with SPI1; 1.03 fold enrichment (6-mer frequency, TF over GST control) with ELK3; 2.62 fold enrichment (6-mer frequency, TF over GST control) with HSF1; 1.05 fold enrichment (6-mer frequency, TF over GST control) in the assay with ELF4. The binding signal with ELK4 is 1.05 fold enrichment (6-mer frequency, TF over GST control); with CRX, 4.03 fold enrichment (6-mer frequency, TF over GST control); with ETV3L, 1.02 fold enrichment (6-mer frequency, TF over GST control); with ETS2, 1 fold enrichment (6-mer frequency, TF over GST control); with SPDEF, 1.05 fold enrichment (6-mer frequency, TF over GST control); in the assay with ETV6, 1.04 fold enrichment (6-mer frequency, TF over GST control).
Consider GAATGA, for which the binding signal with ELF1 is 1 fold enrichment (6-mer frequency, TF over GST control); with ELK3 it was 1.02 fold enrichment (6-mer frequency, TF over GST control); with HSF1, 1.15 fold enrichment (6-mer frequency, TF over GST control); in the assay with ELF4, 1 fold enrichment (6-mer frequency, TF over GST control); in the assay with ETV2 it was 1.11 fold enrichment (6-mer frequency, TF over GST control); in the assay with ELF3 it was 1.07 fold enrichment (6-mer frequency, TF over GST control). Moreover, in the assay with ETV6, the binding signal is 1.02 fold enrichment (6-mer frequency, TF over GST control).
